A selection: hits, their analogues and other compounds. The true share with any hit is near 7.8%.
VACV Venus inh – qHTS for Stage-Specific Inhibitors of Vaccinia Orthopoxvirus: Venus Reporter Primary qHTS. Vaccinia virus Venus reporter expression, fluorescence. Potency, µM (titrated, usually from 36.5 µM), for inactives: at the top dose activity change, negative = inhibition, most hits filed as inhibitors. 0.46% of 330,000 active. AID 720580, 2013; calls by dose curve; tested in A549 cells; also: potency is read from the fitted curve at half-maximal effect; nearly all actives have a fitted effect of over 30% in size
LASV entry inh – qHTS for Inhibitors of binding or entry into cells for Lassa Virus | Lassa virus pseudotype entry inhibition, cell reporter | Potency, µM (titrated, usually from 37.9 µM), inactives show at the top dose activity change, negative = inhibition, most hits filed as inhibitors | 1.2% of 300,000 active | AID 540256, 2011; calls by dose curve; tested in HEK293 cells; also: potency is read from the fitted curve at half-maximal effect; nearly all actives have a fitted effect of over 50% in size
VACV mCherry inh – qHTS for Stage-Specific Inhibitors of Vaccinia Orthopoxvirus: mCherry Reporter Primary qHTS. Potency, µM (highest dose often 36.5 µM), inactives show at the top dose activity change, negative = inhibition, usual class: inhibitors. Vaccinia virus mCherry reporter infection, fluorescence. AID 720579, 2013. 0.63% of 310,000 active; calls by dose curve; tested in A549 cells; also: potency is read from the fitted curve at half-maximal effect; nearly all actives have a fitted effect of over 35% in size
HCMV antiviral – qHTS Assay for inhibitors of the human cytomegalovirus (HCMV). HFF cells, HCMV-luciferase reporter, 72 h; stronger effect = lower value. activity change, negative = inhibition, % at 57.5 µM. 4.5% of 410,000 active; in the data active = activity change below about -60%; inconclusive = no clear call, values can overlap the other calls; inactive = above about -39%
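After 16 h attachment at 37C, HFF cells received test compound and HCMV-luciferase (1 PFU/cell); reporter luminescence read 72 h later, data normalized against buffer-only and known inhibitor Salinomycin.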
HCV inhibitor – qHTS Assay for Inhibitors of Hepatitis C Virus (HCV) | Huh7.5.1 HCVcc-Cre infection, luciferase reporter, 44 h | Potency, µM (highest dose often 41.8 µM), for the others: at the highest dose activity change, negative = inhibition, usual class: inhibitors | 3.4% of 340,000 active | AID 651820, 2012; active = well fitted inhibition curve with a large enough effect; inconclusive = small, poorly fitted or top-dose-only effect, or another doubt; inactive = no such curve, though single readings can be large or run the other way; also: potency is read from the fitted curve at half-maximal effect
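Seed cells (1,000/well) for 4 h; treat with compound and infect with HCVcc-Cre, moi about 0.5. Incubate 44 h, then detect luciferase activity.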
Marburg entry inh – qHTS for inhibitors of binding or entry into cells for Marburg Virus | Marburg virus pseudotyped entry inhibition, cell reporter | Potency, µM (titrated, usually from 37.8 µM), without a hit: top-dose activity change, negative = inhibition, actives largely listed as inhibitors | 1.8% of 300,000 active | AID 540276, 2011; calls by dose curve; tested in HEK293 cells; also: potency is read from the fitted curve at half-maximal effect
* = called active by the depositor; [ ] = dose if it differs, or a comment. % is scaled to controls: 0 for no effect and ±100 for the full control effect.

Screening CCCCOC(=O)/C=C/c1ccc(OC(=O)OC)c(OC(=O)OC)c1 returned VACV Venus inh -19%, LASV entry inh inconclusive, VACV mCherry inh -24%, HCMV antiviral -18, HCV inhibitor inconclusive and Marburg entry inh 11µM*.
For Cc1ccc(S(=O)(=O)/N=C2/C=C(Sc3ncn[nH]3)C(=O)c3ccccc32)c(C)c1 the results were LASV entry inh 4.1µM*, HCV inhibitor inconclusive and Marburg entry inh inconclusive.
For COc1ccc(/C=C/C(=O)Nc2ccccc2C(=O)O)cc1 the results were VACV Venus inh -5%, LASV entry inh inconclusive, VACV mCherry inh -5%, HCMV antiviral -3, HCV inhibitor 5% and Marburg entry inh 1.6µM*.
O=S(=O)(c1ccccc1)N1CCN(c2nc(-c3cccnc3)nc3ccccc23)CC1 was read as VACV Venus inh -10%, LASV entry inh 14%, VACV mCherry inh -14%, HCMV antiviral 2, HCV inhibitor inconclusive and Marburg entry inh -8%[46.1 µM].
Screening O=C1c2ccccc2C(Nc2cccc(C(F)(F)F)c2)N1Cc1ccco1 (stereo not drawn) returned VACV Venus inh inconclusive, LASV entry inh inconclusive, VACV mCherry inh -23%, HCMV antiviral -31, HCV inhibitor inconclusive and Marburg entry inh 14µM*.
COc1ccccc1C(=O)Nc1ccc2nc(SCC(=O)N(C)C)sc2c1 was read as VACV Venus inh -19%, LASV entry inh -7%, VACV mCherry inh inconclusive, HCMV antiviral 13, HCV inhibitor -5% and Marburg entry inh -1%.
Screening O=C(Nc1ccc(C(F)(F)F)cc1)C(Cc1ccccc1)n1cccc1 (stereo not drawn) returned VACV Venus inh -18%, VACV mCherry inh -8%, HCMV antiviral inconclusive and Marburg entry inh inconclusive.
Screening COc1ccc(NC(=O)CN(c2ccc([N+](=O)[O-])cc2)S(=O)(=O)c2ccccc2)c(OC)c1 returned VACV Venus inh -23%, LASV entry inh -23%, VACV mCherry inh -2%, HCMV antiviral 2, HCV inhibitor inconclusive and Marburg entry inh -22%.
`Cc1ccc(Oc2c(C(F)(F)F)oc3c(CN4CCC(C)CC4)c(O)ccc3c2=O)cc1` gave VACV Venus inh -3%, LASV entry inh 10%[46.1 µM], VACV mCherry inh -6%, HCMV antiviral -10 and Marburg entry inh 25%[46.1 µM].
For COC1CC(C)C(OC)c2cc(O)cc(c2O)NC(=O)C(C)=CC=CC(C)C(OC(N)=O)C(C)=CC(C)C1OC (stereo not drawn) the results were VACV Venus inh inconclusive, LASV entry inh inconclusive, VACV mCherry inh inconclusive, HCMV antiviral -99*, HCV inhibitor inconclusive and Marburg entry inh 3.5µM*.
`Cn1c(NN=O)nc2ccccc21` gave VACV Venus inh inconclusive, LASV entry inh inconclusive, VACV mCherry inh inconclusive, HCMV antiviral -100*, HCV inhibitor inconclusive and Marburg entry inh inconclusive.
`CC(C)=CCN1CCN(Cc2ccc(C)s2)CC1CCO` (stereo not drawn) gave VACV Venus inh -16%, LASV entry inh inconclusive, VACV mCherry inh -1%, HCMV antiviral -67*, HCV inhibitor 8% and Marburg entry inh -9%.
`CC(C)(C)NC(=O)C(c1ccncc1)N(C(=O)Cn1nnc(-c2ccc(F)cc2)n1)c1ccccc1F` (stereo not drawn) gave VACV Venus inh -6%, LASV entry inh 17%, VACV mCherry inh -14%, HCMV antiviral -31, HCV inhibitor 7% and Marburg entry inh -23%[46.1 µM].
CS(=O)(=O)c1nc2ccccc2n1Cc1ccccc1 was read as LASV entry inh -10%, HCMV antiviral -67*, HCV inhibitor 15% and Marburg entry inh -7%.
For CCOC(=O)Nc1ccc2c(CN(C)Cc3ccc(F)cc3)cc(=O)oc2c1 the results were VACV Venus inh 11%, VACV mCherry inh 10%, HCMV antiviral -92*, HCV inhibitor -13% and Marburg entry inh 21%[46.1 µM].
COc1ccc(N(Cc2cccs2)C(=O)c2ccco2)cc1 was read as VACV Venus inh -18%, LASV entry inh -3%[46.1 µM], VACV mCherry inh -21%, HCMV antiviral 6 and Marburg entry inh inconclusive.
`CCc1nc2c(OCc3cc(Cl)cc(Cl)c3)cccn2c1N(C)C(=O)c1ccc(C)cc1` gave VACV Venus inh -12%, VACV mCherry inh 20% and HCMV antiviral 73.
For O=C(N/N=C/c1cc(Cl)cc(Cl)c1O)c1ccncc1 the results were HCMV antiviral -19 and HCV inhibitor inconclusive.
`CC1Cc2ccccc2N1C(=O)CSc1nnc(-c2ccccc2)c(-c2ccccc2)n1` (stereo not drawn) gave VACV Venus inh -25%, LASV entry inh inconclusive, VACV mCherry inh -14%, HCMV antiviral -83*, HCV inhibitor 10µM* and Marburg entry inh inconclusive.
For Cc1ccc(-n2c(=O)c3c(cnn3C)n(CC(=O)Nc3ccc(C)cc3C)c2=O)cc1 the results were VACV Venus inh -10%, LASV entry inh -5%[46.1 µM], VACV mCherry inh -3%, HCMV antiviral -3 and Marburg entry inh inconclusive.
COc1ccc(CN(C)C(=O)c2cccc(S(=O)(=O)N3CCCc4ccccc43)c2)c(OC)c1OC was read as HCMV antiviral -12 and HCV inhibitor 11µM*.
Screening Cc1cc(Nc2ccccc2)nc(N2CCOCC2)n1 returned VACV Venus inh inconclusive, LASV entry inh -3%, HCMV antiviral 57, HCV inhibitor 10µM* and Marburg entry inh inconclusive.
For Cc1nn(Cc2ccccc2Cl)c(C)c1C(=O)Nc1nnc(C2CC2)s1 the results were VACV Venus inh -13%, LASV entry inh inconclusive, VACV mCherry inh inconclusive, HCMV antiviral -90*, HCV inhibitor -13% and Marburg entry inh 0.89µM*.
CC(=O)c1c(C)[nH]c(C(=O)OCC(=O)NCCc2ccc(F)cc2)c1C was read as LASV entry inh 6%, HCMV antiviral 12, HCV inhibitor inconclusive and Marburg entry inh -21%.
Screening COc1ccc(C2(CNC(=O)C(=O)Nc3ccc(C)c(Cl)c3)CCCC2)cc1OC returned VACV Venus inh -16%, LASV entry inh -9%[46.1 µM], VACV mCherry inh -8%, HCMV antiviral 0 and Marburg entry inh 9%[46.1 µM].
For Cc1cc(F)ccc1NC(=O)C1CCCN(C(=O)c2cnn(-c3ccccc3)c2-n2cccc2)C1 (stereo not drawn) the results were VACV Venus inh -16%, LASV entry inh -23%[46.1 µM], VACV mCherry inh -11%, HCMV antiviral -25 and Marburg entry inh 5%[46.1 µM].
Screening CCCCN(CCCC)CCCNC(=O)c1cc(-c2ccc(Cl)s2)nc2ccccc12 returned VACV Venus inh -24%, LASV entry inh 16%[46.1 µM], VACV mCherry inh inconclusive, HCMV antiviral -21 and Marburg entry inh inconclusive.
`CCCSc1nnc(Sc2nnnn2-c2ccccc2)s1` gave LASV entry inh inconclusive, HCMV antiviral -78*, HCV inhibitor inconclusive and Marburg entry inh inconclusive.
CCOC(=O)c1cc(-c2ccc(C)cc2)n(CC(=O)Nc2ccc(OC)c(Cl)c2)c1C was read as VACV Venus inh inconclusive, VACV mCherry inh -29%, HCMV antiviral -91* and Marburg entry inh -19%[46.1 µM].
